Some of the results follow. Unmarked numbers belong to inactive results. How the calls were made is not given here.
Assay: fluorescence polarization interference in PKD1 assay, artefact control for PKD1 inhibitor project, biochemical, 140K library (AID 1315)
Conditions: PKD1 FP assay interference counter-screen, at 10 µM, hits give high values

Row | SMILES | inhibition
1 | COc1ccc(Nc2cc(C)nc(-n3nc(C)cc3C)n2)cc1 | -21.9%
2 | COc1ccccc1C(=O)NN1C(=O)C2C3C=CC(O3)C2C1=O (stereo not drawn) | -4.38%
3 | Cc1ccc(NC(=O)C2CCCN(S(=O)(=O)c3c(C)noc3C)C2)c(C)c1 (stereo not drawn) | -13.6%
